The campaign covered roughly 2,200 compounds. About 1,200 (55%) were called active. So high a share suggests a set chosen from earlier hits. The list shows a part of the results. Unmarked numbers belong to inactive results. Cut-off not given; nearly all actives show IC50 up to about 92 µM.

The nature of this experiment: counter assay for TAg ATPase ADP read-out – biochemical, ADP-Hunter, fluorescence, counter-screen (AID 2501).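 Further: purified T antigen ATPase.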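 On inhibition: 0% = enzyme with vehicle and 100% = reference inhibitor wells; higher means more inhibition.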 The settings on record: series mostly up to 100 µM; inhibition: at the top concentration.
As for `COC(=O)c1[nH]c2ccc(Br)cc2c1NC(=O)Oc1ccccc1`, the “inhibition” value is 22.8%.

`CC(Nc1ccc(N2CCOCC2)cc1)C(=O)N1c2ccccc2CC1C` (configuration not stated): the concentration for half-maximal inhibition (IC50) is 8.86 µM (active).

Consider `Nc1nc2ccc(O)cc2s1`, for which the IC50 is 2.36 µM (active). Take `O=c1oc2cc(O)ccc2s1`: the 50% inhibitory concentration (IC50) was 11.8 µM (active). As to `CC(=O)Oc1c(/C=C(\C#N)C(N)=O)[nH]c2ccccc12`, the half-maximal inhibitory concentration (IC50) was 27.2 µM (active). As for `COc1ccc(NC2CCCN(C(=O)c3ccc(OC)o3)C2)cc1` (configuration not stated), the IC50 was 10.4 µM (active).

For the compound `COC/C=C/C1=CC2=CC(=O)C(C)(OC(=O)CCC(=O)OC)C(=O)C2=CO1` (configuration not stated), the “inhibition” value is 2.78%. On the same count and under the same terms, with `O=c1[nH][nH]c(=S)n1C1CCCCC1` the figure was 26.7% [at 25 µM]; with `COc1cc(O)c(C(C)=O)c(CC(=O)O)c1`, 27.1%. For the compound `COc1ccc(-c2cc(-c3ccco3)[nH]c(=O)c2C#N)cc1OC`, the “inhibition” value was -30%. On the same count and under the same terms, with `O=C(NCc1ccccc1)c1onc(CSc2ccc(F)cc2)c1C(=O)NCCCN1CCOCC1` the figure was 20.7%.

On to `CCOc1cc(/C=C/c2cc(C(F)(F)F)[nH]c(=O)n2)ccc1O`, for which the IC50 is 6.98 µM (active). On the same count and under the same terms, with `O=C(CSc1cccc2cccnc12)N/N=C/c1ccc(O)cc1` the figure was 4.35 µM (active); with `CCN(CC)c1ccc(NC(=O)c2cccc(F)c2)c(C)c1`, 9.01 µM (active). Take `COC1=C/C(=C/c2c(N)n3nc(-c4ccc(C)cc4)sc3nc2=O)C=CC1=O`: the half-inhibitory concentration (IC50) was 10.8 µM (active). Consider `CCOc1cc(S(=O)(=O)n2nc(C)cc2C)ccc1Br`, for which the “inhibition” value is 6.62%.

`C=CCn1c(=S)[nH]c2scc(-c3ccco3)c2c1=O`: the concentration for half-maximal inhibition (IC50) was 26.9 µM (active). In the case of `O=C1/C(=C/C=C/c2ccco2)SC(=S)N1NS(=O)(=O)c1ccccc1`, the “inhibition” value is 22.8% [at 12.5 µM]. For `O=C(O)Cc1c[nH]c2cccc(O)c12`, the IC50 is 34.4 µM (active). On to `Cc1nc2ncccn2c1-c1csc(Nc2ccc(N(C)C)cc2)n1`, for which the half-inhibitory concentration (IC50) was 7.2 µM (active).

Turning to `Nc1ccc2nc(CCCCCCc3nc4ccc(N)cc4[nH]3)[nH]c2c1`, the IC50 was 2.36 µM (active).

In the case of `CCCCC(=O)OCC(=O)c1[nH]c(C)c(C(=O)OCC)c1C`, the “inhibition” value is -18.3%.

Usually inhibition stands for the drop in the measured response relative to a control, in per cent. The IC50 is the concentration that gives 50% inhibition.

For the origin of these results see PubChem BioAssay AID2501 (Southern Research Specialized Biocontainment Screening …, 2010).
